52 molecules from PubChem BioAssay AID902 (National Center for Advancing Translational Sciences (NCATS), 2007) can be followed below.

Molecules are shown by their SMILES. Screen size: about 130,000 compounds; about 1,900 (1.5%) were called active. Another 5% or so got no clear call; they are omitted. Calls come from the whole dose curve; as a rule, active = well fitted cell-killing curve with a large enough effect; inconclusive = small, poorly fitted or top-dose-only effect; inactive = no such curve, though single readings can be large or run the other way. The list comes from a sample in which actives are over-represented; it also holds similar structures and randomly drawn compounds. A call without a number means that no potency is given here.
Potency is the fitted concentration of half-maximal effect.

The nature of the assay: qHTS Screen for Compounds that Selectively Target Cancer Cells with p53 Mutations: Cytotoxicity of p53ts Cells at the Nonpermissive Temperature. Note: nearly all actives have a fitted effect of over 55% in size. The conditions noted are these: H1299-p53A138V viability at 39C, ATP luminescence, 24 h; series mostly up to 46.1 µM. An excerpt:
NIH Chemical Genomics Center [NCGC] NIH Molecular Libraries Screening Centers Network [MLSCN] MLSCN Grant: 1 X01 MH079844-01 Assay Submitter (PI): Dr. SUN, YI, University of Michigan NCGC Assay Overview: Synthetic Lethal Screen for Compounds to Kill Cancer Cells with p53 Mutation. Tumor suppressor gene p53 serves as a major cellular barrier against tumorigenesis. […] The goal of this screening is to identify small molecule probes that selectively kill cancer cells with mutations in p53. This screening was carried out using two lines of H1299 lung cancer cells. The H1299-p53 A138V line express a temperature sensitive p53 mutant (p53ts) in which the mutant p53 protein (A138V) is in the mutant confirmation when grown at 39C (the nonpermissive temperature) and in the wild type conformation when grown at 32C (the permissive temperature). A H1299-neo line (p53 null) grown at both 39C and 32C were used as counter-screens to filter out false positive associated with temperature shifting. The small molecular compounds that selectively target mutant p53-containing cancer cells were selected as candidate probes for further study. A cytotoxicity assay based on the measurement of ATP contents in cells was used in this screen. Concentration-responses of all the compounds in the library collection were determined in qHTS using the cell lines and temperature conditions as above.
NCGC Assay Protocol Summary: Both the H1299-p53A138V and H1299-neo cell lines were provided by Dr.Yi Sun, a PI at the University Michigan. The cells were maintained and cultured at 37C. The resuspended frozen cells were used to plate the cells in the 1536-well assay plates at a density of 600 cells per well in 5 ul medium. The assay plates with the cells were incubated at 37C for 16 to 30 hours before the experiments. The library compounds in DMSO solution were added to the cells in assay plates and incubated 24 hours at 39C (for mutant p53 conformation) or 32C (for normal p53 conformation as control). An ATP_lite assay kit (PerkinElmer) was used to determine the cell viability. Tomaxifen (100uM) was used as the positive control for cell killing. Data were normalized to the controls for basal activity (DMSO only) and 100% killing (100uM tamoxifen). AC50 values were determined from concentration-response data modeled with the standard Hill equation. P53 assay protocol: 1. Reagent; 5 uL H1299-p53A138V or H1299-neo cell cells/well 2. Time; overnight; 37C incubation 3. Compounds; 23 nL; 5.9 nM to 46 uM 4. Controls; 23 nL; Tamoxifen 100 uM 5. Time; 24 hr; 39C incubation 6. Reagent; 3 uL; ATP_Lite reagent 7. Time; 20 min; Room Temperature 8. Detection; Luminescence; Viewlux plate reader Keywords: p53, synthetic lethal, cancer, cell viability, cytotoxicity, H1299 cell line, luminescence, MLSMR, MLSCN, NIH Roadmap, qHTS, NCGC
With `COc1ccc(OCCn2cc(C(=O)C3CCCCC3)c3ccccc32)cc1`, the Potency entry was “inactive”.
Regarding `Cc1ccc(-c2nc(S(=O)(=O)c3ccc(C)cc3)c(N3CCCCCC3)o2)cc1`, the Potency entry is “inactive”.
For `CN(C(=O)c1ccc2c(c1)N(Cc1cccc(Cl)c1)C(=O)c1ccccc1S2=O)C1CCCCC1` (configuration not stated), the Potency entry was “inactive”.
With `O=C(Cn1c(=O)nc(-c2ccccc2)c2cc(Cl)ccc21)NCc1ccc(Cl)cc1`, the Potency is 10 µM (active).
Take `Cc1noc(/C=C/N(C)C)c1S(=O)(=O)N1CCCC(C(=O)Nc2cccc(F)c2)C1` (configuration not stated): the Potency result is “inactive”.
With `COC(=O)c1sc2ncccc2c1-n1c(C)ccc1C`, the Potency entry is “inactive”.
As for `O=C(NC1CC(=O)N(c2ccccc2)C1)c1ccco1` (configuration not stated), the Potency entry was “inactive”.
On to `CCCc1nnc(NC(=O)CN2C(=O)c3ccccc3S2(=O)=O)s1`, for which the Potency is 12.6 µM (active).
For `CCOC(=O)c1cccc(NC(=O)C(Cc2ccccc2)NS(=O)(=O)c2cccc3nsnc23)c1` (configuration not stated), the Potency entry was “inactive”.
Next, `Cc1cccc(N2CCN(C(=O)c3ccc4c(c3)CCN4S(=O)(=O)c3ccccc3)CC2)c1C`: “inactive”; `CCCOc1ccc(C2c3c(-c4ccccc4O)n[nH]c3C(=O)N2Cc2cccnc2)cc1` (configuration not stated): 12.6 µM (active); `COc1ccc(Br)cc1CNC(=O)c1cc(=O)[nH]c2ccc(S(=O)(=O)N3CCCC3)cc12`: “inactive”.
Next, `CC(C)n1c(-c2cccs2)nc2ccccc21`: “inactive”.
As to `CCCN(CCC)C(=O)Cn1c(=O)n(-c2ccc(Cl)cc2)c(=O)c2c3c(sc21)CCCCC3`, the Potency result was “inactive”.
Next, `COc1ccccc1CNC(=O)CCCn1c(=O)c2ccccc2n(CC(=O)Nc2ccc(C)cc2Cl)c1=O`: “inactive”; `COc1ccc(-n2ncc3c(N4CCCc5ccccc54)ncnc32)cc1`: 10 µM (active); `Cc1cccc2nc(-c3ccc(Cl)s3)c(Nc3ccc4c(c3)OCCO4)n12`: “inactive”.
Next, `COc1ccc(NC(=O)CN2CCCN(Cc3ccccc3)S2(=O)=O)cc1`: “inactive”.
On to `Cc1ccc(NC(=O)c2nc(S(=O)(=O)Cc3cccc(C)c3)ncc2Cl)cc1`, for which the Potency was 10 µM (active).
For `COc1ccc(Cn2c(=O)c3oc4ccccc4c3n(CC(=O)Nc3ccc(F)cc3F)c2=O)cc1`, the Potency entry is “inactive”.
Next, `CCOc1ccc(N(Cc2ccccc2)C(=O)c2nc(S(C)(=O)=O)ncc2Cl)cc1`: 3.98 µM (active); `COC(=O)c1ccc2c(=O)n(CC3CCCO3)c(=S)[nH]c2c1` (configuration not stated): “inactive”; `CCc1ccc(CNC(=O)c2ccc(CS(=O)c3ccc(Br)cc3)o2)cc1` (configuration not stated): “inactive”.
Consider `Cc1ccc2c(c1)N(C(=O)CCC(=O)NCc1ccccc1F)CC(C)O2` (configuration not stated), for which the Potency result was “inactive”.
On to `Cc1ccccc1N1CC(c2nc3ccccc3[nH]2)CC1=O` (configuration not stated), for which the Potency entry is “inactive”.
`CC(C)(C)c1csc(NC2=NS(=O)(=O)c3ccccc32)n1`: the Potency is 12.6 µM (active).
`CCOC(=O)c1c(S(=O)(=O)N2CCCC(C(=O)NCc3ccc(F)cc3)C2)c(C)n(CC)c1C` (configuration not stated): the Potency entry was “inactive”.
`COc1ccc(OC)c(CCNC(=O)CCCn2c(=O)c3cccn3c3cccnc32)c1`: the Potency entry was “inactive”.
Next, `CCOc1ccc(NC(=O)c2c(NC(=O)Cc3ccccc3)sc3c2CCCCC3)cc1`: 10 µM (active); `O=C(CN1CCN(c2ccccn2)CC1)N1CCc2ccccc21`: “inactive”.
For `O=C(CCOc1ccccc1)N(Cc1cccnc1)c1nc2ccc(Cl)cc2s1`, the Potency result is “inactive”.
Turning to `CCCCN1C(=O)c2[nH]nc(-c3ccccc3O)c2C1c1cccc(OCc2ccccc2)c1` (configuration not stated), the Potency was 25.1 µM (active).
With `O=C(CN1CCN(C2CCCCC2)CC1)Nc1ccccc1N1CCCCC1`, the Potency is 15.8 µM (active).
Next, `Cc1cc(C)c2c(n1)nn1c(N3CCOCC3)cc(C)nc21`: “inactive”.
Next, `CCOc1ccc(OCC)c(NS(=O)(=O)c2ccc3[nH]c(=O)ccc3c2)c1`: “inactive”; `COc1ccc(C2C(C#N)=C(N)Oc3n[nH]c(C)c32)cc1CN1CCN(c2ccc(F)cc2)CC1` (configuration not stated): “inactive”; `CCc1cnc2c(c1SCC(=O)c1ccccc1)c(=O)n(C)c(=O)n2C`: “inactive”.
Turning to `CCCc1[nH]nc2c1C(c1ccc(Br)s1)C(C#N)=C(N)O2` (configuration not stated), the Potency entry was “inactive”.
`CCC(=O)N1c2ccc(S(=O)(=O)CCC(=O)N3CCN(c4ccccc4)CC3)cc2CC1C` (configuration not stated): the Potency result is “inactive”.
In the case of `Cc1ccc(N2CCN(C(=O)CCc3c(C)nc4c(c3C)c(=O)n(C)c(=O)n4C)CC2)c(C)c1`, the Potency entry was “inactive”.
On to `Cc1nn2c3ccccc3nc2n(C)c1=O`, for which the Potency entry was “inactive”.
With `Cc1ccc(N(CC(=O)NCc2ccc(Cl)cc2)S(=O)(=O)N(C)C)cc1`, the Potency result was “inactive”.
For the molecule `O=C(Nc1ncccn1)c1cccs1`, the Potency result is “inactive”.
`COC(=O)Cc1cc(=O)n(-c2nc3ccccc3s2)[nH]1`: the Potency result was “inactive”.
Regarding `OCCN1CCN(CC/C=C2\c3ccccc3Sc3ccc(C(F)(F)F)cc32)CC1`, the Potency was 15.8 µM (active).
In the case of `CCN(C(=O)c1sc2cc(OC)ccc2c1Cl)c1ccccc1`, the Potency entry was “inactive”.
For the molecule `CCN1C(=O)c2ccccc2S(=O)c2ccc(C(=O)NCc3ccc(F)cc3)cc21` (configuration not stated), the Potency result was “inactive”.
Next, `CCc1nn(CC(=O)Nc2cccc(C)c2C)c(=O)c2cc3sccc3n12`: “inactive”; `COC(=O)c1nc2ccccc2s1`: “inactive”.
Next, `CCCS(=O)(=O)c1c(Nc2ccccc2C)sc(C(=O)c2ccccc2)c1N`: “inactive”.
Take `COC(=O)c1ccccc1NS(=O)(=O)c1ccc2c(c1)CCCN2C(C)=O`: the Potency result is “inactive”.
Consider `Cc1nc2sc(C(c3ccco3)N3CCOCC3)c(O)n2n1` (configuration not stated), for which the Potency entry is “inactive”.
